We go through 20 compounds from PubChem BioAssay (NCI).

Test [1] is described as follows: NCI Yeast Anticancer Drug Screen. Data for the rad50 strain (AID 155).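 Also: 0% = growth of vehicle-only cultures of the same strain.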 The following applies: S. cerevisiae rad50 strain growth inhibition; at 50.0 µM; active compounds read high. Put shortly:
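Compounds were tested on a yeast strain with an engineered DNA damage repair alteration; the reported value is growth inhibition normalised to vehicle treatment.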

Test [2] can be described thus: NCI Yeast Anticancer Drug Screen. Data for the mec2-1 strain (AID 157). The conditions noted are these: S. cerevisiae mec2-1 strain, at 50.0 µM, active compounds read high. Put shortly:
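Vehicle-treated cultures served as reference for growth inhibition of compound-exposed mec2-1 yeast.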

Test [3] can be described thus: NCI Yeast Anticancer Drug Screen. Data for the sgs1 mgt1 strain (AID 161).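 Also: 0% = growth of cultures given vehicle only.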 The conditions noted are these: S. cerevisiae sgs1 mgt1 strain, at 50.0 µM, active compounds read high. In short, it runs like this:
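Read-out: growth inhibition vs vehicle controls. Cells: mutant yeast strain deficient in DNA damage repair.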

The nature of test [4]: NCI Yeast Anticancer Drug Screen. Data for the cln2 rad14 strain (AID 165).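 Also: 0% = growth equal to vehicle treated cultures.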 The conditions noted are these: S. cerevisiae cln2 rad14 strain, at 50.0 µM, active compounds read high. In short, it runs like this: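 Each compound was tested on cln2 rad14 yeast. Inhibition of growth was calculated against vehicle-exposed controls.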
A short description of test [5]: NCI Yeast Anticancer Drug Screen. Data for the bub3 strain (AID 167). The following applies: S. cerevisiae bub3 mutant strain, at 50.0 µM, active compounds read high. Put shortly:
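Growth of a checkpoint-deficient yeast mutant is measured after compound exposure. Values represent inhibition relative to vehicle.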

The nature of test [6]: NCI Yeast Anticancer Drug Screen. Data for the mlh1 rad18 strain (AID 175). The conditions noted are these: S. cerevisiae mlh1 rad18 strain growth inhibition; at 50.0 µM; active compounds read high. Put shortly: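 Vehicle-treated cultures served as the reference for growth inhibition in a yeast strain carrying DNA damage repair alterations exposed to each compound.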

SMILES strings stand for the structures. Compounds without any hit were thinned out: in the full panel of roughly 79,000, 15% have a hit. Values without a mark were called inactive. Activity calls are given as the source filed them. Rule as the data show it: active = growth inhibition above about 70%; inactive = the rest.

Consider `CCOC(=O)c1ccccc1Nc1c(C(=O)OCC)cnc2cc3c(cc12)OCO3`, for which the growth inhibition is -13.8% in test [1]; 3.95% in test [2]; -9.85% in test [3]; 2.85% in test [4]; -0.25% in test [5]; -7.8% in test [6].

Regarding `CC(N)CCN` (stereo not given), the growth inhibition was 3.7% in test [1]; 11.2% in test [2]; -5.55% in test [3]; 10.8% in test [4]; 12.1% in test [5]; 1.55% in test [6].

On to `Nc1ccc(C(=O)O)cc1[N+](=O)[O-]`, for which the growth inhibition in test [1] was -0.85%; in test [2], -4.65%; in test [3] it was -3.7%; in test [4] it was -14.6%; in test [5] it was 2.15%; in test [6], -1.5%.

On to `CCN(CC)C(=O)Oc1cc(C(=O)N(CC)CC)c(OC(=O)N(CC)CC)cc1C(=O)N(CC)CC`, for which the growth inhibition was 5.1% in test [1]; 8.15% in test [2]; -1.6% in test [3]; -1.4% in test [4]; 1% in test [5]; 30.1% in test [6].

As for `CCOc1ccc(/C=N/O)cc1OCC`, the growth inhibition in test [1] was -0.3%; in test [2], -10.1%; in test [3], -10.2%; in test [4], -25.6%; in test [5], -2.1%; in test [6], -2.6%.

For the compound `COc1ccc(NC(=O)N(C)C)cc1OC`, the growth inhibition was 14.8% in test [1]; -5.25% in test [2]; -4.2% in test [3]; -25.6% in test [4]; 4.4% in test [5]; 15.8% in test [6].

On to `CC1(C)CC(=O)C(/C=N/C(=S)NCCc2ccccc2)=C(O)C1`, for which the growth inhibition in test [1] was -22.8%; in test [2], -53.4%; in test [3], -21.3%; in test [4], -2.85%; in test [5], -14.8%; in test [6], -7.6%.

For the compound `COc1ccccc1NC(=O)CC(=O)N1N=C(N(c2ccccc2)c2ccccc2)CC1c1ccccc1` (stereo not given), the growth inhibition in test [1] is 6.75%; in test [2], -1.1%; in test [3], -7.15%; in test [4] it was 9.8%; in test [5], 9.6%; in test [6] it was 23.1%.

As for `CC1(C)OC(=O)C=C([O-])O1.CC1(C)OC(=O)C=C([O-])O1.CC[O-].CC[O-].[Ti+4]`, the growth inhibition in test [1] was -20.8%; in test [2] it was -36.2%; in test [3] it was 3.6%; in test [4], -8.95%; in test [5], -11.7%; in test [6], -3.15%.

As for `O=c1ccc2c(O)c([N+](=O)[O-])cc([N+](=O)[O-])c2[nH]1`, the growth inhibition in test [1] was 10%; in test [2], -15.7%; in test [3], 3.15%; in test [4], 8.85%; in test [5], 6.3%; in test [6], 20.2%.

As for `O=[N+]([O-])C(/C=N/Nc1ccccc1)/C=N/Nc1ccccc1`, the growth inhibition in test [1] was -5.95%; in test [2], -8.3%; in test [3], -20.8%; in test [4], -6.55%; in test [5], -24.6%; in test [6] it was -10.9%.

With `Nc1ccc(Br)c(N)c1`, the growth inhibition was -0.95% in test [1]; -3.65% in test [2]; -5.35% in test [3]; -16.9% in test [4]; -21.6% in test [5]; -24.9% in test [6].

For `Cn1c(=O)c2c(nc3sc4c(n32)C(=O)c2c(O)ccc(O)c2C4=O)n(C)c1=O`, the growth inhibition in test [1] was 21.6%; in test [2], 30.2%; in test [3] it was 51.5%; in test [4], 55.2%; in test [5] it was 41%; in test [6], -7.2%.

With `CCN(CC)CCCNc1ccc(-c2cc(OC)cc3cccnc23)cc1`, the growth inhibition in test [1] was -5.95%; in test [2], -17.1%; in test [3], -0.05%; in test [4], -14.1%; in test [5], 6%; in test [6] it was 4.4%.

Turning to `O=S(=O)(O)n1ccnc1` (tested in a mixture with another compound), the growth inhibition in test [1] was 20.9%; in test [2] it was 12.3%; in test [3] it was 1.3%; in test [4], -27.9%; in test [5], 14.7%; in test [6], 18.4%.

As for `COc1cc2c(cc1O)CCN[C@@]21CS[C@H]2c3c(OC(C)=O)c(C)c4c(c3C(COC1=O)N1C2C2NC(Cc3cc(C)c(OC)c(O)c32)[C@@H]1O)OCO4` (stereo not given in full), the growth inhibition in test [1] was 91.5% (active); in test [2], 94% (active); in test [3], 93.7% (active); in test [4], 91.5% (active); in test [5], 92.2% (active); in test [6], 91.2% (active).

Consider `Cn1ccc(=O)c2ccccc21`, for which the growth inhibition in test [1] is 3.1%; in test [2], -1%; in test [3] it was -8.55%; in test [4] it was 3.45%; in test [5], 6.1%; in test [6], 1.9%.

`Cc1ccc(Sc2cc([N+](=O)[O-])cc(Sc3ccc(C)cc3)c2Sc2ccc(C)cc2)cc1`: the growth inhibition in test [1] was 22.2%; in test [2], -24.7%; in test [3], 10.4%; in test [4], 5.25%; in test [5], 1.35%; in test [6] it was -11.7%.

Take `CC(C(=O)O)c1ccc(-n2nnc3c(=O)[nH][nH]c(=O)c32)cc1` (stereo not given): the growth inhibition is -16.2% in test [1]; -8.4% in test [2]; -12.6% in test [3]; -17.3% in test [4]; 2.8% in test [5]; -5.7% in test [6].

Take `O=C(OCc1ccccc1CN1CCCC1)c1ccc([N+](=O)[O-])cc1Cl`: the growth inhibition is -13% in test [1]; -15.8% in test [2]; -13.7% in test [3]; -52.7% in test [4]; -0.9% in test [5]; -54.8% in test [6].
